From PubChem BioAssay (NCATS)
Inconclusive results are not listed. Active and inactive are the calls of the source. Calls come from the whole dose curve; as a rule, active = well fitted inhibition curve with a large enough effect; inconclusive = small, poorly fitted or top-dose-only effect; inactive = no such curve, though single readings can be large or run the other way.

Assay: Primary qHTS for inhibitors of nuclear receptor binding SET domain protein 2 (NSD2) in an RCH-ACV wild type WT cells (2C) (AID 1645877); note: nearly all actives have a fitted effect of over 70% in size
Details: RCH-ACV (leukaemia line) NSD2 WT (2C) viability, CellTiter-Glo, 72 h; series mostly up to 44.9 µM; activity change, negative = cell killing: at the top concentration
Source text: Assay Provider: Jonathan D. Licht, MD
University of Florida College of Medicine, Gainesville, FL
Mutations in epigenetic regulators are common in relapsed pediatric acute lymphoblastic leukemia (ALL). Here, we uncovered the mechanism underlying the relapse of ALL driven by an activating mutation of the NSD2 histone methyltransferase (p.E1099K). […] Correction of this mutation restored glucocorticoid sensitivity. The transcriptional response to glucocorticoids was blocked in NSD2 mutant cells due to depressed glucocorticoid receptor (GR) levels and the failure of glucocorticoids to autoactivate GR expression. […] Pre-treatment of NSD2 p.E1099K cell lines and PDX samples with PRC2 inhibitors reversed glucocorticoid resistance in vitro and in vivo.
High-throughput drug screening of isogenic RCH-ACV cell lines was performed at the National Center for Advancing Translational Science (NCATS), National Institutes of Health as previously described (1). Briefly, isogenic RCH-ACV NSD2 p.E1099K mutant (9B) and WT cells (2C) were plated at 500 cells/well in a 1536-well plate with a 72-hour incubation with compounds prior to addition of CellTiter-Glo to assess cell viability. NCATS libraries screened include: NPC, MIPE 5.0, Kinase and NPACT. To determine compound activity in the qHTS assay, the concentration-response data for each sample was plotted and modeled by a four-parameter logistic fit yielding IC50 and efficacy (maximal response) values. The area under the curve (AUC) of the dose-response curve ensures both efficacy (magnitude of cell killing) and potency (concentration that elicits cell killing) are accounted for in the analysis of activity.
1. Tobie D Lee, Olivia W Lee, Kyle R Brimacombe, Lu Chen, Rajarshi Guha, Sabrina Lusvarghi, Bethilehem G Tebase, Carleen Klumpp-Thomas, Robert W Robey, Suresh V Ambudkar, Min Shen, Michael M Gottesman, Matthew D Hall. A High-Throughput Screen of a Library of Therapeutics Identifies Cytotoxic Substrates of P-glycoprotein. Mol Pharmacol. 2019, Nov;96(5):629-640.
% is set by controls: 0 for no effect and ±100 for the full control effect; potency is the fitted concentration of half-maximal effect.

Compound	activity change, negative = cell killing	outcome	Potency
COc1cc(CO)ccc1O[C@@H]1O[C@H](CO)[C@@H](O)[C@H](O)[C@H]1O	-11.5% (inactive)		
CC(C)CC(=O)O[C@@H]1O[C@H](CO)[C@@H](O[C@H]2O[C@H](C)[C@@H](N[C@H]3C=C(CO)[C@@H](O[C@H]4O[C@H](CO)[C@@H](O[C@H]5O[C@H](CO)[C@@H](O[C@H]6O[C@H](CO)[C@@H](O)[C@H](O)[C@H]6O)[C@H](O)[C@H]5O)[C@H](O)[C@H]4O)[C@H](O)[C@H]3O)[C@H](O)[C@H]2O)[C@H](O)[C@H]1O		inactive [at 9.23 µM]	
CC(=O)OC12CC(C)C(O)C1/C=C(/COC1OC(CO)C(O)C(O)C1O)CCC1C(/C=C(\C)C2=O)C1(C)C (stereo not given)	-3.1% [at 17.3 µM] (inactive)		
COc1ccc2c(c1)N1C(=O)C[C@@]34C=CC[N@+]5([O-])CC[C@H]2[C@H](CC3)[C@@]145		inactive	
CCC(C)/C=C(C)/C=C/C1=CC2=C(Cl)C(=O)C(C)(OC(C)=O)C(=O)C2=CN1CCCCC(N)C(=O)O (stereo not given)	-17.7% [at 17.3 µM] (inactive)		
C[C@]1(O)CC[C@@H]2C(C(=O)O)=CO[C@@H](O[C@@H]3O[C@H](COC(=O)/C=C/c4ccc(O)c(O)c4)[C@@H](O)[C@H](O)[C@H]3O)[C@@H]21		inactive [at 17.3 µM]	
CC1(O)CCC2C(C3C1CCC3(C)O)C2(C)C (stereo not given)	-8.04% (inactive)		
C=C1CCc2occ(C)c2[C@H]2[C@H]1[C@@]13O[C@@]1(C[C@@H](C)[C@H]3OC(C)=O)[C@H]1O[C@@]21C	-9.89% (inactive)		
COC(=O)[C@]1(C)CCC[C@@]2(C)[C@@H]3CC[C@@H]4C[C@@]3(CC[C@@H]21)C[C@H]4C(=O)O	0.844% (inactive)		
C=C1CC/C=C(/C(=O)O)CCC2C1CC2(C)C (stereo not given)		inactive	
C[C@H]1[C@@H](O)[C@H](O)C2[C@]3(C)C([C@@H](O)[C@H]4OC(=O)[C@@H]1[C@@]24C)[C@](C)(O)C=C[C@H]3O[C@@H]1O[C@H](CO)[C@@H](O)[C@H](O)[C@H]1O (stereo not given in full)	-7.01% [at 17.3 µM] (inactive)		
C[C@@H]1C[C@@H](O)[C@@]23CO[C@]2(CO)C[C@@H](O)CC3[C@@]12CC(c1ccoc1)OC2=O (stereo not given in full)	-4.44% (inactive)		
CC(=O)OC(C)C(C)(O)C(=O)O[C@@H]1CC[C@]2(C)CC(=O)C(=C(C)C)C[C@H]2[C@]1(C)OC(C)=O (stereo not given in full)	-14.5% [at 17.3 µM] (inactive)		
C[C@@]12CC3(S(=O)(=O)O)OC(O1)[C@]1(COC(=O)c4ccccc4)[C@H]3C[C@]21O[C@@H]1O[C@H](CO)[C@@H](O)[C@H](O)[C@H]1O	-6.65% [at 17.3 µM] (inactive)		
N[C@@H](CCNCc1ccc(Cl)cc1)C(=O)N1CCCCC1	-19.3% (inactive)		
C=C1C(O)CC2C(C(=O)O)=COC(OC3OC(CO)C(O)C(O)C3OC(=O)/C=C\c3ccc(O)cc3)C12 (stereo not given)	-0.583% [at 17.3 µM] (inactive)		
CC1=COC(OC2OC(CO)C(O)C(O)C2O)C2C(CO)CC(OC(=O)/C=C/c3ccc(O)cc3)C12 (stereo not given)	-6.53% [at 17.3 µM] (inactive)		
COc1cc(/C=C/c2ccccc2)c(C(=O)O)c(O)c1CC=C(C)C	-16.5% (inactive)		
CC1(C)[C@H]2C[C@H](C/C=C\CCCC(=O)O)[C@@H](NC(=O)c3csc4ccc(O)cc34)[C@@H]1C2	-16.9% (inactive)		
CC(=O)O[C@@H]1[C@H](O[C@@H]2O[C@H](CO)[C@@H](O)[C@H](O)[C@H]2O)[C@@H](O[C@@H]2O[C@@H](C)[C@H](O)[C@@H](O[C@@H]3O[C@H](CO)[C@@H](O)[C@H](O)[C@H]3O)[C@H]2O)[C@H](OC(=O)[C@]23CCC(C)(C)C[C@H]2C2=CCC4[C@@]5(C)C[C@H](O)[C@H](O[C@@H]6O[C@H](C(=O)O)[C@@H](O)[C@H](O)[C@H]6O)[C@@](C)(C(=O)O)C5CC[C@@]4(C)[C@]2(C)CC3)O[C@@H]1C (stereo not given in full)	-3.72% [at 9.23 µM] (inactive)		

Compound	activity change, negative = cell killing	outcome	Potency
CC(=O)OC1CC2(C)C(CCC(C)C23Cc2c(O)cc4c(c2O3)CNC4=O)C(C)(C)C1O (stereo not given)	-16.6% [at 17.3 µM] (inactive)		
OC[C@@]1(O)CO[C@@H](OC[C@H]2O[C@@H](OCc3ccccc3)[C@H](O)[C@@H](O)[C@@H]2O)[C@@H]1O		inactive [at 17.3 µM]	
CC1(C)OC(=O)CC(O)C2(C)C1CC(=O)C1(C)C2C(O)CC2(C)C(c3ccoc3)OC(=O)C3OC321 (stereo not given)	-8.59% [at 17.3 µM] (inactive)		
CC1(C)CC[C@]2(C(=O)O[C@@H]3O[C@H](CO[C@@H]4O[C@H](CO[C@@H]5O[C@H](CO)[C@H](O)[C@H](O)[C@H]5O)[C@@H](O)[C@H](O)[C@H]4O)[C@@H](O)[C@H](O[C@@H]4O[C@H](CO)[C@@H](O)[C@H](O)[C@H]4O)[C@H]3O)[C@H](O)C[C@]3(C)C(=CCC4[C@@]5(C)CC[C@H](O[C@@H]6OC[C@@H](O)[C@H](O)[C@H]6O)[C@@](C)(C(=O)O)C5CC[C@]43C)[C@@H]2C1 (stereo not given in full)		inactive [at 9.23 µM]	
CC1C2=CC(=O)OC2(O)CC2C1CCC1C(C)(C)CCC(O)C21C (stereo not given)			8.98 µM (active)
CC1=C2C3OC(=O)C(C)C3(O)CCC2(C)CCC1 (stereo not given)	-3.72% (inactive)		
C=C(CCO)C(=O)OCC1OCC(OC(=O)C(=C)CCO[C@@H]2O[C@H](CO)[C@@H](O)[C@H](O)[C@H]2O)C(O)C1O (stereo not given in full)		inactive [at 17.3 µM]	
COc1ccc(C(=O)OC2C3C=COC(OC4OC(CO)C(O)C(O)C4O)C3C3(CO)OC23)cc1OC (stereo not given)	1.66% [at 17.3 µM] (inactive)		
COc1cc(C(C)=O)ccc1O[C@@H]1O[C@H](CO[C@@H]2OC[C@@H](O)[C@H](O)[C@H]2O)[C@@H](O)[C@H](O)[C@H]1O	-11.8% [at 17.3 µM] (inactive)		
C[C@H]1CCN2C[C@]34C[C@@]5(C(=O)Nc6c5ccc5c6OC=CC(C)(C)O5)C(C)(C)C3C[C@]12C(=O)N4C (stereo not given in full)	1.53% [at 17.3 µM] (inactive)		
CC(=O)O[C@H]1C[C@@]2(C)[C@@H](CC[C@H]3[C@@]4(C)C=CC(=O)[C@@H](C)[C@@H]4[C@H](OC(C)=O)C(=O)[C@@]32C)/C1=C(\CCC=C(C)C)C(=O)O	3.97% [at 17.3 µM] (inactive)		
O=C(/C=C/c1ccc(O)c(O)c1)O[C@@H]1[C@@H](O)[C@H](OC2CCCCC2O)O[C@H](CO)[C@H]1O (stereo not given in full)	-5.21% [at 17.3 µM] (inactive)		
C/C=C/C(=O)OC1/C=C/C(O)C(OC(C)=O)CCC(=O)OC1C (stereo not given)	-12.9% (inactive)		
CC(C/C=C/C(C)(C)O)C1CCC(C)(O)C(O)C1 (stereo not given)		inactive	
C[C@H]1/C=C/C=C/C=C/C=C/C=C/[C@@H](O)[C@H](C(=O)O)[C@H](O)C[C@H](O)CCC[C@H](O)C[C@H](O)C[C@H](O)[C@@H](C)C(=O)O[C@@H]1C	1.52% [at 17.3 µM] (inactive)		
C/C=C(\C)C(=O)O[C@H]1C=CC(=O)O[C@H]1/C=C/[C@H](O)[C@@H](C)O			23 µM (active)
COC(=O)CCC1(C)C(C(C)(C)O)C(O)CC2(C)Oc3c(C)c4c(c(OC)c3CC21)C(=O)OC4 (stereo not given)	-11% [at 17.3 µM] (inactive)		
CC(=O)NC(Cc1c[nH]c2ccccc(=O)c12)C(=O)O (stereo not given)	3.74% (inactive)		
NC(=O)NCCCC(NC(=O)Cc1ccccc1)C(=O)O (stereo not given)	1.25% (inactive)		
CC(C)C1NC(=O)C2CCCN2C1=O (stereo not given)		inactive	
